Holding throughout (conditions): mRNA level, 48 h; actives raise or lower the signal
Read-out in experiment [1]: growth arrest and DNA damage 45 (GADD45B), GADD45B (gene 4616)
Description: LTEA_HepaRG_GADD45B: Life Technologies and Expression Analysis (LTEA) Assay for growth arrest and DNA damage 45 (GADD45B) using HepaRG (AID 2283461). Summed up: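 qRT-PCR read-out (Fluidigm TaqMan, housekeeping-normalized) of mRNA change in human HepaRG cells after 48 h chemical exposure; 8-point curve, top 100 uM, half-log steps, 0.5% DMSO vehicle; gain or loss fitted relative to DMSO baseline.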

Read-out in experiment [2]: ABC Transporter (ABCC3), ABCC3 (gene 8714)
Description: LTEA_HepaRG_ABCC3: Life Technologies and Expression Analysis (LTEA) Assay for ABC Transporter (ABCC3) using HepaRG (AID 2283462). Summed up: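 qRT-PCR read-out of ABCC3 transcript, normalized to three housekeeping genes (ACTB, GAPDH, POLR2A), after 48 h chemical exposure of human HepaRG cells. Eight half-log concentrations, highest 100 uM, in 0.5% DMSO; gain or loss fitted relative to DMSO baseline.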

Read-out in experiment [3]: ABC Transporter (ABCB11), ABCB11 (gene 8647)
Description: LTEA_HepaRG_ABCB11: Life Technologies and Expression Analysis (LTEA) Assay for ABC Transporter (ABCB11) using HepaRG (AID 2283463). Summed up:
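ABCB11 transcript levels quantified by TaqMan qRT-PCR against three housekeeping genes after 48 h chemical exposure of HepaRG cultures. Concentrations up to 100 uM in half-log steps, 0.5% DMSO vehicle; both induction and suppression scored.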

Read-out in experiment [4]: ABC Transporter (ABCC2), ABCC2 (gene 1244)
Description: LTEA_HepaRG_ABCC2: Life Technologies and Expression Analysis (LTEA) Assay for ABC Transporter (ABCC2) using HepaRG (AID 2283464). Summed up: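 qRT-PCR (TaqMan, Fluidigm array) read-out of ABCC2 mRNA, normalized to three housekeeping genes. Differentiated HepaRG cells were treated 48 h in serum-free induction medium with 8-point half-log series from 100 uM in 0.5% DMSO; curves fitted bidirectionally relative to DMSO.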

Read-out in experiment [5]: Broad substrate specificity ATP-binding cassette transporter ABCG2 (Homo sapiens) (UniProt Q9UNQ0)
The experiment can be described thus: LTEA_HepaRG_ABCG2: Life Technologies and Expression Analysis (LTEA) Assay for ABC Transporter (ABCG2) using HepaRG (AID 2283465). Summed up:
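ABCG2 transcript was quantified by TaqMan qRT-PCR against three housekeeping genes in HepaRG cells. Cells were treated in duplicate for 48 h across an 8-point half-log series up to 100 uM, with 0.5% DMSO vehicle. Gain or loss versus DMSO was fit.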

Read-out in experiment [6]: ATP-citrate lyase (ACLY), ACLY (gene 47)
Description: LTEA_HepaRG_ACLY: Life Technologies and Expression Analysis (LTEA) Assay for ATP-citrate lyase (ACLY) using HepaRG (AID 2283466). Summed up: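 ACLY mRNA quantified by qRT-PCR on Fluidigm arrays against three housekeeping genes, after 48 h chemical treatment of HepaRG cells (top concentration 100 uM, half-log steps, 0.5% DMSO vehicle). Up- or down-regulation fitted relative to DMSO.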

Read-out in experiment [7]: Peroxisomal acyl-coenzyme A oxidase 1 (ACOX1) gene, ACOX1 (gene 51)
Description: LTEA_HepaRG_ACOX1: Life Technologies and Expression Analysis (LTEA) Assay for Peroxisomal acyl-coenzyme A oxidase 1 (ACOX1) gene using HepaRG (AID 2283467). Summed up: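 ACOX1 transcript levels were quantified by TaqMan qRT-PCR against three housekeeping genes after 48 h chemical exposure of differentiated human HepaRG cells. Exposure used eight half-log steps topping at 100 uM, 0.5% DMSO vehicle, in duplicate. Bidirectional curve fits were made relative to DMSO.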

Read-out in experiment [8]: Alkaline Phosphatase, Placental (ALPP) gene, ALPP (gene 250)
Description: LTEA_HepaRG_ALPP: Life Technologies and Expression Analysis (LTEA) Assay for Alkaline Phosphatase, Placental (ALPP) gene using HepaRG (AID 2283468).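 On AC50: differentiated human HepaRG liver cells in serum-free induction medium.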 Summed up: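 qRT-PCR readout of ALPP mRNA (Fluidigm TaqMan), normalized to ACTB/GAPDH/POLR2A, after 48 h chemical exposure of HepaRG cells; 8-point half-log series, top 100 uM, 0.5% DMSO vehicle. Bidirectional curve fit versus DMSO baseline.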

Read-out in experiment [9]: Bcl-2 (BAD) gene, BAD (gene 572)
Description: LTEA_HepaRG_BAD: Life Technologies and Expression Analysis (LTEA) Assay for Bcl-2 (BAD) gene using HepaRG (AID 2283469). Summed up:
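Read-out: qRT-PCR of BAD mRNA, normalized to three housekeeping genes. Human HepaRG cultures got 48 h chemical exposure in 0.5% DMSO, duplicate eight-point half-log series topping at 100 uM. Gain or loss of signal fitted versus DMSO vehicle.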

Read-out in experiment [10]: Bcl-2 (BAX) gene, BAX (gene 581)
The experiment can be described thus: LTEA_HepaRG_BAX: Life Technologies and Expression Analysis (LTEA) Assay for Bcl-2 (BAX) gene using HepaRG (AID 2283470). Summed up:
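Human HepaRG cells treated in duplicate for 48 h across eight concentrations (max 100 uM, 0.5% DMSO); BAX expression measured by qRT-PCR.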

Structures are written as SMILES. “And” between values parts separate entries of the source, which are not always exact repeats. Equal values may be shown once. More than one record can exist for a structure, and the calls need not agree. The source made the active and inactive calls. How the source made its calls: active means hit-call score of the fitted dose curve at least 0.9, where 1 is the maximum; inactive means score below 0.9.

What is called AC50 is the concentration giving half of the maximal activity seen.

Chain of Broad substrate specificity ATP-binding cassette transporter ABCG2 (Homo sapiens) (Q9UNQ0 whole entry, looked up): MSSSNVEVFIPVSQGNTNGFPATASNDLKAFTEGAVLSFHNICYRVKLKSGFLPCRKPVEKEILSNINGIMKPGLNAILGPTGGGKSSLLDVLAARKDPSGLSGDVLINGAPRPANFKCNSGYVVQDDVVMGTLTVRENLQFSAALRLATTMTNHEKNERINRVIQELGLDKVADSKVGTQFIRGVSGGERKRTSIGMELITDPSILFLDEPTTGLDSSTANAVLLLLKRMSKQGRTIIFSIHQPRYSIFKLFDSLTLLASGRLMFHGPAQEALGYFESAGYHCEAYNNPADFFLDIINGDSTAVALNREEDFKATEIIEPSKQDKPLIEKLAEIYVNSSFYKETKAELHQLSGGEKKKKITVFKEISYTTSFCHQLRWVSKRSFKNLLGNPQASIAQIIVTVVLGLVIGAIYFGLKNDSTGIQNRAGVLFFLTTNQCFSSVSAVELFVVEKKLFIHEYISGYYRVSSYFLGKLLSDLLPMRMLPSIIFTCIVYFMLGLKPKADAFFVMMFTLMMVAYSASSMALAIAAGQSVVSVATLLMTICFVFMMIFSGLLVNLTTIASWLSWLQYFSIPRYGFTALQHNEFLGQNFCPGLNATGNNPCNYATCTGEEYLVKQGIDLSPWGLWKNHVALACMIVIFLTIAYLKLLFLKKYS

Take `CC/C(=C(\c1ccccc1)c1ccc(OCCN(C)C)cc1)c1ccccc1`: the half-maximal activity concentration (AC50) in experiment [1] was 79.1 µM (active) and 16.7 µM (active); in [2] it was 11.2 µM (active) and 23 µM (active); in [3], 26.4 µM (active) and 25.1 µM (active); in [4], 82.5 µM (active) and 93.4 µM (active); in experiment [7] it was 45.8 µM (active); in [8], 21.5 µM (active) and 23.7 µM (active). Further, the outcome in experiment [5], in experiment [6], in [7], in experiment [9] and in experiment [10] was inactive.

`CCCCOCCOCCO`: the result in experiment [1], in [2], in [3], in experiment [4], in experiment [5] and in experiment [6] was inactive. For the same molecule, the molecule was called inactive in experiment [7], in [8], in experiment [9] and in experiment [10].

In the case of `C=C(C)C(N)=O`, the molecule was classed as inactive in [1], in experiment [2], in experiment [3], in [4], in experiment [5] and in [6]. Further, the molecule was called inactive in experiment [7], in experiment [8], in experiment [9] and in [10].

Take `C[C@]12CC[C@@H]3c4ccc(O)cc4CC[C@H]3[C@@H]1CC[C@@H]2O`: the result in experiment [1], in experiment [2], in [6], in experiment [7], in [8] and in experiment [9] was inactive. Besides, the result in [10] was inactive. In addition, the AC50 was 50 µM (active) in experiment [3], 41.2 µM (active) in experiment [4] and 3.03 µM (active) in [5].

For the molecule `COC(=O)c1ccc(C(=O)OC)cc1`, the molecule was called inactive in experiment [1], in [2], in [3], in experiment [4], in experiment [5] and in [6]. Moreover, the call in experiment [7], in [8], in experiment [9] and in experiment [10] was inactive.

Regarding `O=C(c1ccc(OCCN2CCCCC2)cc1)c1c(-c2ccc(O)cc2)sc2cc(O)ccc12`, the AC50 in [1] is 92.8 µM (active); in experiment [2], 50 µM (active); in experiment [3], 7.18 µM (active); in experiment [4], 84.8 µM (active); in [7], 68.6 µM (active). Moreover, the result in experiment [5], in experiment [6], in experiment [8], in [9] and in experiment [10] was inactive.

Take `C#C[C@]1(O)CC[C@H]2[C@@H]3CCc4cc(O)ccc4[C@H]3CC[C@@]21C`: the call in experiment [1], in [2], in [3], in experiment [4], in [5] and in [6] was inactive. For the same molecule, the molecule was called inactive in [7], in experiment [8], in [9] and in experiment [10].

(Values after PubChem BioAssay (EPA / NIEHS).)
